Screens as filed in PubChem BioAssay.
The list is not random: actives were taken first. Their share in the collection is about 3.3%.
VACV mCherry inh: qHTS for Stage-Specific Inhibitors of Vaccinia Orthopoxvirus: mCherry Reporter Primary qHTS; 0.63% of 310,000 active; Potency, µM (top dose mostly 36.5 µM), for the others: top-dose activity change, negative = inhibition, actives largely listed as inhibitors; Vaccinia virus mCherry reporter infection, fluorescence; calls by dose curve; tested in A549 cells; note: nearly all actives have a fitted effect of over 35% in size
Vaccinia Venus: qHTS for Stage-Specific Inhibitors of Vaccinia Orthopoxvirus: Venus Reporter Primary qHTS; 0.46% of 330,000 active; AID 720580, 2013; Potency, µM (series often up to 36.5 µM), for inactives: at the top dose activity change, negative = inhibition, usual class: inhibitors; Vaccinia virus Venus reporter expression, fluorescence; calls by dose curve; tested in A549 cells; note: nearly all actives have a fitted effect of over 30% in size
HCV inhibitor: qHTS Assay for Inhibitors of Hepatitis C Virus (HCV); Huh7.5.1 HCVcc-Cre infection, luciferase reporter, 44 h; Potency, µM (highest dose often 41.8 µM), without a hit: at the highest dose activity change, negative = inhibition, hits mostly inhibitors; 3.4% of 340,000 active; AID 651820, 2012; active = well fitted inhibition curve with a large enough effect; inconclusive = small, poorly fitted or top-dose-only effect, or another doubt; inactive = no such curve, though single readings can be large or run the other way
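After 44 h co-culture of compound, cells and HCVcc-Cre (~0.5 moi), substrate is added for 15 min at room temperature and luciferase measured over 15 sec. Cells were seeded at 1,000/well and pre-cultured 4 h.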
* hit, by the source's call; [ ] = remark or other dose. % is set by controls: 0 for no effect and ±100 for the full control effect; potency is the fitted concentration of half-maximal effect.

Results for CCN(CC)S(=O)(=O)c1cccc(NC(=O)c2cncc(Br)c2)c1 ?
VACV mCherry inh: inactive; Vaccinia Venus: -23%; HCV inhibitor: inconclusive

Results for CCOc1ccc(S(=O)(=O)Nc2nc3ccccc3nc2Cl)cc1 ?
HCV inhibitor: -9%

Results for C#CCOCCOCCOCCNc1nc(N2CCN(C(=O)CCCCCCCCCCNC(=O)[C@H](CO)n3cc(CCCSC)nn3)CC2)nc(N2CCN(C(=O)CCCCCCCCCCNC(=O)[C@H](CCCN=C(N)N)n3cc(C[C@@H](C)CC)nn3)CC2)n1 ?
VACV mCherry inh: -19%; Vaccinia Venus: 11µM*; HCV inhibitor: inconclusive

Results for CN(C)CCCN1c2ccc(O)cc2Sc2ccc(Cl)cc21 ?
VACV mCherry inh: -15%; Vaccinia Venus: inconclusive

Results for COCCNCCCCOc1ccccc1-c1ccccc1 ?
VACV mCherry inh: -26%; Vaccinia Venus: -20%; HCV inhibitor: inconclusive

How did O=C(NNc1ccccn1)C(c1ccccc1)c1ccccc1 do in these assays?
VACV mCherry inh: -16%; Vaccinia Venus: -10%; HCV inhibitor: 12%

How did Cc1ccccc1C(=O)N1CCN(c2ccc(NC(=O)c3cccc(OC(C)C)c3)cc2)CC1 do in these assays?
VACV mCherry inh: -17%; Vaccinia Venus: -6%; HCV inhibitor: inconclusive

How did CC(=O)c1ccccc1C(=O)NCC1Cc2cccc(-c3cccnc3)c2O1 (stereo not drawn) do in these assays?
VACV mCherry inh: -5%; Vaccinia Venus: -9%

What do the screens show for `COCCn1c(C)cc(C(=O)CSc2ccc3ccccc3n2)c1C`?
Vaccinia Venus: -21%; HCV inhibitor: 10µM*

How did Cc1cc2cc(C#N)c(NCCNC(=S)NCCCN3CCOCC3)nc2cc1C do in these assays?
VACV mCherry inh: -29%; Vaccinia Venus: -30%; HCV inhibitor: inconclusive

What do the screens show for `Cc1nn2c(N3CCN(C(=O)c4ccco4)CC3)cc(C(C)(C)C)nc2c1-c1ccccc1`?
Vaccinia Venus: 10µM*; HCV inhibitor: 13%

How did [2H]c1c([2H])c([2H])c(C(=O)c2sc(N3CCCCCC3)nc2-c2ccccc2)c([2H])c1[2H] do in these assays?
Vaccinia Venus: -12%; HCV inhibitor: 22µM*

Results for O=C(NC1CCCc2ccccc21)c1cnn2c1NC(=C1CC1)C=C2C(F)F (stereo not drawn) ?
VACV mCherry inh: -18%; Vaccinia Venus: -29%

How did Cc1cc(N2CCCCC2)n2nc(C)c(-c3ccccc3)c2n1 do in these assays?
Vaccinia Venus: -28%; HCV inhibitor: 1.6µM*

What do the screens show for `Cc1ccccc1NC(=O)COC(=O)c1ccc(S(C)(=O)=O)c([N+](=O)[O-])c1`?
VACV mCherry inh: -1%; Vaccinia Venus: -26%; HCV inhibitor: inconclusive

How did Cc1cccc(C)c1NC(=O)C(=O)NCCCN1CCOCC1 do in these assays?
VACV mCherry inh: 6.3µM*; Vaccinia Venus: 2µM*; HCV inhibitor: 1%

Results for O=C1c2ccccc2C(=O)c2c1ccc1c(=O)n(-c3ccccc3)[nH]c21 ?
VACV mCherry inh: -11%; Vaccinia Venus: -2%; HCV inhibitor: inconclusive

How did O=C(O)c1cccc(Br)c1 do in these assays?
VACV mCherry inh: 2%; Vaccinia Venus: -4%; HCV inhibitor: 0.79µM*

How did O=C1c2ccccc2C(=O)N1c1cccc(N2C(=O)c3ccccc3C2=O)n1 do in these assays?
VACV mCherry inh: -9%; Vaccinia Venus: -10%

What do the screens show for `CCc1ccc(C(c2ccccc2)c2c(C)[nH]c3ccccc23)s1` (stereo not drawn)?
VACV mCherry inh: -13%; Vaccinia Venus: -13%

What do the screens show for `Cc1ccc(C)c(NC(=O)C(=O)NCCCN2CCOCC2)c1`?
VACV mCherry inh: -14%; Vaccinia Venus: -6%; HCV inhibitor: -8%

What do the screens show for `Cc1cc(Cl)ccc1NC(=O)C1CCCN1C(=O)c1cccs1` (stereo not drawn)?
VACV mCherry inh: inactive; Vaccinia Venus: 0%; HCV inhibitor: 4%

What do the screens show for `CC(=O)CC[N+](C)(C)C`?
VACV mCherry inh: -8%; Vaccinia Venus: -9%; HCV inhibitor: inconclusive

How did Cc1cc2nnc(SCC(=O)Nc3ccc(F)c(Cl)c3)n2c2ccccc12 do in these assays?
VACV mCherry inh: -5%; Vaccinia Venus: -5%

How did Cc1ccccc1CNC(=O)C1CCCN(c2nnc(C)c3c(C)n(-c4ccccc4)nc23)C1 (stereo not drawn) do in these assays?
HCV inhibitor: 11%

Results for CCOC(=O)C1=C(C)Nc2ccccc2N/C1=N\S(=O)(=O)c1cc(C(=O)O)ccc1Cl ?
HCV inhibitor: -1%

How did Cc1ccc(NC(=O)c2csc(-c3ccccc3)c2C)cc1 do in these assays?
HCV inhibitor: -2%

How did CCc1nnc(NC(=O)c2ccc(Cl)c(S(=O)(=O)N3CCc4ccccc43)c2)s1 do in these assays?
Vaccinia Venus: -19%; HCV inhibitor: -18%

What do the screens show for `O=C(c1ccccc1)C(Cc1ccccc1)N1CCOCC1` (stereo not drawn)?
VACV mCherry inh: inactive; Vaccinia Venus: 3%; HCV inhibitor: 18%

How did Cc1nc(NC(=O)COC(=O)C2CC2C)c(Cl)cc1Cl (stereo not drawn) do in these assays?
HCV inhibitor: -4%

What do the screens show for `O=C(CCC1N=C2c3ccccc3N=C(SCc3cccc(Cl)c3)N2C1=O)N1CCN(c2ccccc2)CC1` (stereo not drawn)?
VACV mCherry inh: 8.9µM*; Vaccinia Venus: inconclusive

What do the screens show for `Fc1ccccc1-c1csc(=Nc2cccnc2)n1CC1CCCO1` (stereo not drawn)?
VACV mCherry inh: -11%; Vaccinia Venus: -12%; HCV inhibitor: inconclusive

How did CCc1nnc(NC(=O)[C@@H]2CCCN2C(=O)c2cccs2)s1 do in these assays?
VACV mCherry inh: -8%; Vaccinia Venus: -11%

What do the screens show for `COCC1CCN(C(=O)c2cc(COc3ccc(F)cc3Cl)on2)C1` (stereo not drawn)?
VACV mCherry inh: 3%; Vaccinia Venus: -3%

What do the screens show for `CCOc1ccccc1NC(=O)c1nc(S(=O)(=O)Cc2cccc(C)c2)ncc1Cl`?
VACV mCherry inh: -24%; Vaccinia Venus: -25%; HCV inhibitor: 2.8µM*

How did CC(=O)Nc1ccc(/C(C)=N/NC(=O)c2ccc(CN3CCOCC3)cc2)cc1 do in these assays?
VACV mCherry inh: -6%; Vaccinia Venus: -10%; HCV inhibitor: -1%

What do the screens show for `NS(=O)(=O)c1ccc(CNc2nc(-c3cccnc3)nc3ccccc23)cc1`?
VACV mCherry inh: -18%; Vaccinia Venus: -9%; HCV inhibitor: -23%

What do the screens show for `Cc1cccc(-c2nc(CCNC(=O)COc3ccccc3)cs2)c1`?
VACV mCherry inh: -8%; Vaccinia Venus: -7%

How did CN1C(=O)C(C)(C)c2cc(S(=O)(=O)N3CCN(c4ccccc4)CC3)ccc21 do in these assays?
VACV mCherry inh: 26%; Vaccinia Venus: -1%; HCV inhibitor: -2%

What do the screens show for `CC(=O)NC(c1ccc(C)cc1)c1cc(Cl)c2cccnc2c1O` (stereo not drawn)?
VACV mCherry inh: inconclusive; Vaccinia Venus: inconclusive; HCV inhibitor: 5.6µM*
